PLK1 PBD inh – inhibitors of human PLK1 polo-box domain binding. 360,000 tested, 2.8% active. P53350. AID 720504. Plk1 PBD binding of FITC phosphopeptide, fluorescence polarization. Potency, µM, without a hit: max response, negative = inhibition, most hits filed as inhibitors; also: series mostly up to about 57 µM; nearly all actives have a fitted effect of over 65% in size
TDP1 block – TDP1 (human) enzyme inhibition; 350,000 tested, 0.28% active; Potency, µM (titrated, usually from 130 µM), without a hit: top-dose activity change, negative = inhibition, hits mostly inhibitors; Q9NUW8; recombinant TDP1, AlphaScreen DNA substrate cleavage; also: nearly all actives have a fitted effect of over 40% in size
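Here, a 5' biotin and 3' phosphotyrosine-FITC DNA oligonucleotide reports Tdp1 activity: intact substrate bridges AlphaScreen beads, while cleavage leaves a 3' phosphate and drops signal. All incubations at room temperature.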
DT40 TDP1 no CPT – qHTS for Inhibitors of human tyrosyl-DNA phosphodiesterase 1 (TDP1): qHTS in cells in absence of CPT; DT40 Tdp1-/- hTDP1 cells, no CPT, ATP luminescence, 48 h; Potency, µM (titrated, usually from 46.2 µM), for the others: top-dose activity change, negative = growth inhibition, usual class: inhibitors; 420,000 tested, 15% active; also: nearly all actives have a fitted effect of over 55% in size
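Readout: luminescence from CellTiter-Glo after 30 min in the dark at RT. Cells: DT40 Tdp1-/- with stable hTDP1, 400/well. Exposure: compounds alone, ≥48 hr, 37 °C.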
DT40 TDP1 CPT – DT40-hTDP1 cell growth loss with CPT | chicken DT40 Tdp1-/-;hTDP1 cells + 20 nM CPT, ATP luminescence, 48 h | Potency, µM (top dose mostly 46.2 µM), for inactives: top-dose activity change, negative = growth inhibition, actives largely listed as inhibitors | 420,000 tested, 12% active | AID 686979; also: nearly all actives have a fitted effect of over 55% in size
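Chicken DT40 Tdp1-/- cells stably complemented with human TDP1 were seeded at 400 cells/well in medium containing 20 nM camptothecin, exposed to pin-transferred compounds, and grown at 37 °C for at least 48 hr. Viability was read as ATP luminescence.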
KAT2A inh – blocks human GCN5L2 histone acetyltransferase. AID 504327. Potency, µM (top dose mostly 58.9 µM), for the others: at the highest dose activity change, negative = inhibition, hits mostly inhibitors. GCN5L2 HAT assay, ThioGlo1 CoA-SH fluorescence. 390,000 tested, 0.21% active. Q92830
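Titration-based screen in which CoA formation is detected via maleimide probe ThioGlo1 (50uM) turning fluorescent on thiol reaction; substrates H3(1-25) 75uM and acetyl-CoA 70uM, GCN5L2 20nM, 20 min incubation at room temperature.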
VDR inhibitor – inhibitors of human vitamin D receptor. P11473. VDR-SRC2-3 peptide fluorescence polarization, 2 h. Potency, µM, inactives show max response, negative = inhibition, actives largely listed as inhibitors. 400,000 tested, 0.93% active. AID 504847
Target sequence (P11473 whole entry, looked up): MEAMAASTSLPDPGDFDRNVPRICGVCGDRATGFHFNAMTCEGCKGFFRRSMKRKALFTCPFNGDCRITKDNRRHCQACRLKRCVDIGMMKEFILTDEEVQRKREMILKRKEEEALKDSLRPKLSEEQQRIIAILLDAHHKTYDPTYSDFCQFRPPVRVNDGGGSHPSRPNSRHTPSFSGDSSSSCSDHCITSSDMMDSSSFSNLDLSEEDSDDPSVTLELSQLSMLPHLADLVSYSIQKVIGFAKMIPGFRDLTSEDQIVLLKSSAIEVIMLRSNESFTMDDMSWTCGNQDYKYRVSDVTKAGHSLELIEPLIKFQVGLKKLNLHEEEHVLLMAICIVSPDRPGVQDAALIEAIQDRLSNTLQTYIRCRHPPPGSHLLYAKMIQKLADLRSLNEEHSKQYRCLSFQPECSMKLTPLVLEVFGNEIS
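Measured by FP: displacement of SRC2-3 coactivator peptide from VDR by library compounds, following a two-hour ambient incubation.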
Active calls of the source: *; ? = inconclusive; / = no result shown; [ ] = another dose, or the depositor's remark. In the library only some 18% were active in any assay of this set; here they are far more common. Calls follow the shape of the dose curve; as a rule, active = well fitted curve in the direction sought with a large enough effect; inconclusive = small, poorly fitted or top-dose-only effect, or another doubt; inactive = no such curve, though single readings can be large; an effect the other way counts as inactive or inconclusive. % is scaled to controls: 0 for no effect and ±100 for the full control effect; potency is read from the fitted curve at half-maximal effect.

SMILES | PLK1 PBD inh | TDP1 block | DT40 TDP1 no CPT | DT40 TDP1 CPT | KAT2A inh | VDR inhibitor
CC(C)OC(=O)CN1C(=O)S/C(=C/c2ccc(N3CCCCC3)o2)C1=O | 33% | 7% | 20µM* | 16µM* | -6% | -84%
COc1ccc(NC(=O)c2ccc(Cl)c(S(=O)(=O)N3CC(C)OC(C)C3)c2)cn1 (stereo unspecified) | -1% | 0% | ? | ? | -2% | 18%
CCNC(=O)C1(C)CCCN(Cc2ccc(-c3ccccn3)cc2)C1 (stereo unspecified) | -16% | / | -28% | -29% | / | /
CCN(CC)S(=O)(=O)c1cccc(C(=O)NCC2CCCCC2)c1 | 24µM* | / | 21µM* | ? | -2% | ?
CCc1ccc2ncc(C(=O)c3ccc(C)c(C)c3)c(N3CCC(C(N)=O)CC3)c2c1 | / | 5% | 21µM* | 23µM* | 0% | 3%
Cc1ccc(NC(=S)N=Nc2c(O)n(C)c3ccc(S(=O)(=O)N4CCOCC4)cc23)cc1C | 2% | 8% | 3.7µM* | 2.1µM* | -3% | 5%
CSc1cccc(NC(=O)COc2ccccc2)c1 | 3µM* | 4% | 4.6µM* | 8.2µM* | -5% | -21%
Cc1noc(C)c1-c1ccc(C(=O)Nc2cccc(C(F)(F)F)c2)c2occc12 | 4% | / | 21µM* | 16µM* | / | /
Nc1nc(-c2ccccc2Cl)cs1 | 19µM* | / | -27% | -10% | / | ?
Cc1ccc(C)n1-n1c(C)nc2scc(-c3cccs3)c2c1=O | -9% | 9% | 18µM* | ? | -6% | 11%
O=[N+]([O-])c1cccc(CN2CCC(Cc3ccccc3)CC2)c1 | -2% | / | -56% | 23µM* | -2% | 11%
COc1ccc(NC(=O)c2cc3ccccc3cc2OC)cc1 | 30µM* | / | ? | 29µM* | -6% | ?
CN(C(=O)CSC1=NC2C(N=N1)c1cc(Br)ccc1N2C)C1CCCCC1 (stereo unspecified) | 7% | -5% | ? | ? | 0% | 2%
CC1CCN(C2=C(NS(=O)(=O)c3ccc(Cl)cc3)C(=O)c3ccccc3C2=O)CC1 | -10% | 11% | -10% | -22% | -17% | -9%
C/C(N)=C(/C#N)C(=O)COC(=O)CNS(=O)(=O)c1c(F)cccc1F | -12% | -7% | -7% | -7% | -12% | -12%
Cc1ccc(C)c(CC(=O)N2CCCC(c3cc(C(=O)NCc4ccccc4)no3)C2)c1 (stereo unspecified) | -6% | / | ? | ? | / | /
O=C(NN1CCOCC1)c1ccccc1F | -12% | 1% | 8% | -12% | -7% | -1%
Clc1ccc(-n2nnnc2Sc2ncnc3sccc23)cc1 | 8.4µM* | / | 1.8µM* | 2.3µM* | / | 79µM*
CCC(CCc1ccccn1)C(=O)c1ccccc1 (stereo unspecified) | -1% | / | -22% | -22% | / | 4%
O=C(/C=C/c1ccccc1)NC(=S)Nc1ccc(N2CCOCC2)c(Cl)c1 | -2% | 5% | ? | ? | 2% | 7%
Cc1cc(-n2c(SCC(=O)NCc3ccccc3)nc3ccsc3c2=O)ccc1Cl | / | 0% | ? | 16µM* | -2% | -10%
CCOC(=O)c1cc(-c2ccccc2)nn1CC1CC(c2cccnc2)=NO1 (stereo unspecified) | 2% | / | -20% | 4% | / | -6%
C(#CCN1CCCC1)CC(c1ccccc1)c1ccccc1 | -15% | 9% | 16µM* | ? | -2% | 9%
c1nc(SSc2ncnc3nc[nH]c23)c2[nH]cnc2n1 | 0.84µM* | / | 7.3µM* | 5.8µM* | / | 25µM*
CN(C(=O)CSc1nnc(N)s1)C1CCCCC1 | -17% | 4% | 27% | 3% | 4% | 1%
O=[N+]([O-])c1cccc(/C=N/Nc2nnc(-c3ccccc3)c(-c3ccccc3)n2)c1 | -10% | 3% | 9.2µM* | 9.2µM* | 23% | -13%
NC(=O)c1cccc(-c2ccnc3c2CC(C(=O)NCc2ccccc2)O3)c1 (stereo unspecified) | -6% | / | 1.3µM* | 0.58µM* | / | /

Assay outcomes deposited in PubChem by National Center for Advancing Translational Sciences (NCATS).
